MsrA inhibitor: bovine MsrA enzyme inhibitors, primary screen, biochemical, absorbance, HTS. Methionine sulfoxide reductase A (Bos taurus). purified bovine MsrA, absorbance read-out. inhibition, % at 15.5 µM. actives 0.75% (n = 360,000)
bovine MsrA act: bovine MsrA enzyme activators, primary screen, biochemical, absorbance, HTS. activation, % at 10.6 µM. Methionine sulfoxide reductase A (Bos taurus). actives 0.3% (n = 360,000). purified bovine MsrA, absorbance read-out; in the data active means activation above about 7.5%
pCIP destab: p/CIP-EGFP fusion destabilizers, primary screen, fluorescence, F442A cells. 16 h. decrease of EGFP signal, % at 10 µM. actives 0.01% (n = 290,000). AID 1984, 2009;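 active means EGFP signal decrease of at least 30% at 10 µM or well 3 SD below plate mean, unless failing retest; inactive means the rest, including hits failing retest or dose response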
14-3-3 Bad inh: inhibitors of 14-3-3 zeta/Bad binding, primary screen, biochemical, TR-FRET, bovine 14-3-3 zeta. 14-3-3 protein zeta/delta (Bos taurus), P63103. TR-FRET 14-3-3zeta/Dy647-pBad peptide displacement, 1 h. inhibition, % at 21.7 µM. actives 0.71% (n = 220,000). AID 781, 2007;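 active means inhibition above about 70%, limit read from the data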
MsrA inh confirm: bovine MsrA inhibitors, retest, confirmation, biochemical, absorbance, HTS; purified bovine MsrA, absorbance read-out; actives 41% (n = 2,300); inhibition, % at 15.5 µM; shares compounds with MsrA inhibitor;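 further: coupled to thioredoxin reductase with NADPH and selenocystamine and DMSO as substrate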
Hits are given with their value; n = inactive; x = no result shown. The list is not random: actives were taken first. Their share in the collection is about 1.4%. Unless noted, no stated cut-off is given here; in the data, active means inhibition above about 4.5%; inactive means the rest.

SMILES	MsrA inhibitor	bovine MsrA act	pCIP destab	14-3-3 Bad inh	MsrA inh confirm
OC(COc1ccc2ccccc2c1Br)Cn1ccnc1 (stereo not drawn)	n	n	n	n	x
CN1c2ccsc2/C(=N/Nc2ccccc2)CS1(=O)=O	5.3	n	n	n	n
Cc1cc(O)cc(=O)n1-c1ccc(OC(F)F)cc1	n	x	x	x	x
COc1ccc(-c2cc(C(=O)N/N=C/c3ccc4c(c3)OCO4)c3ccccc3n2)c(OC)c1	5.8	n	n	n	n
N#C/C(=C(/O)CN1CCOCC1)c1nc2ccccc2s1	4.8	n	n	n	n
COc1ccc(/C=N/N=C2/NC(=O)C(CC(=O)O)S2)cc1OCc1ccc(Cl)cc1Cl (stereo not drawn)	n	n	n	n	x
COC(=O)[C@]12C[C@H](CC(=O)NCC3CCCCC3)C(=O)N(Cc3ccc4c(c3)OCO4)C1=C[C@H](COCc1ccccc1)O[C@@H]2C	n	x	x	x	x
COc1ccc(N2C(=O)c3n[nH]c(C)c3C2c2cccc(C(F)(F)F)c2)cc1 (stereo not drawn)	n	x	x	x	x
COc1ccc(NC(=O)/C=C2\SC(=O)NC2=O)cc1	4.8	n	n	n	n
Cc1ccc(NC(=O)Cn2cccc2C2=NC(c3ccccc3)CO2)cc1C (stereo not drawn)	43	n	n	n	n
Cc1cc(N2CCN(C(=O)OC(C)(C)C)C[C@@H]2C)ccc1N1CCS(=O)(=O)CC1	n	x	x	x	x
CC(=O)c1ccc(-c2ccc(C(=O)N3CCN(c4ccc(F)cc4)CC3)o2)cc1	n	n	n	n	x
Oc1ccc(/C=N/NC(=S)Nc2cccnc2)c(O)c1	7.0	n	n	n	5.2
N#Cc1cc([N+](=O)[O-])cnc1NCC(O)CO (stereo not drawn)	5.4	n	n	n	n
CCC(C)NC(=O)C1CCC(=O)N1CCc1ccccc1 (stereo not drawn)	n	n	n	x	x
CN1c2ccccc2C(O)=C(C(=S)Nc2ccc(Cl)cc2)S1(=O)=O	5.4	n	n	n	6.0
Cc1cc(C)c(S(=O)(=O)/N=C2\C=C(Nc3ccc(C(=O)O)cc3)C(=O)c3ccccc32)c(C)c1	18.9	n	n	x	20.8
COc1cccc(C2=N/C(=C\N(C)C)C(=O)O2)c1	10.5	n	n	n	7.0
N#C/C(=C(/O)c1ccco1)c1nc2ccccc2[nH]1	7.2	n	n	n	4.6
CCOC(=O)/C(C#N)=C1/C=CNC(=O)N1	4.7	n	n	n	n
CC(=O)c1ccc(Nc2nc(C(N)Cc3ccc(Cl)cc3)cs2)cc1 (stereo not drawn)	n	n	x	x	x
N#C/C(=C(\O)Cc1ccccc1)c1nc2ccccc2[nH]1	n	n	n	n	x
CC(C)Nc1c([N+](=O)[O-])c(=O)oc2ccccc12	n	n	n	n	x
CCCCCCCCN1C(=O)[C@@H](CC(=O)N2CCC(c3ccccc3)CC2)C[C@@]2(C(=O)OC)C1=C[C@H](C1CCCC1)O[C@@H]2C	n	x	x	x	x
CCOC(=O)c1cc2ccc(OC(=O)c3ccco3)cc2oc1=O	n	n	n	n	x
SMILES	MsrA inhibitor	bovine MsrA act	pCIP destab	14-3-3 Bad inh	MsrA inh confirm
c1ccc(-n2cc(CNCCc3cscn3)c(-c3ccc4c(c3)OCO4)n2)cc1	6.3	n	n	n	n
CC(C)c1nc(NCCO)c(C#N)c2c1CCCC2	8.8	n	n	n	7.0
CCCN(CCC)Cc1c(C(=O)N/N=C/c2ccc(C)o2)nnn1-c1nonc1N	n	n	n	x	x
COc1cccc(-c2nc(N3CCCC3)c3ccccc3n2)c1O	n	n	n	n	x
Cc1ccc(-c2ccc(/C=N/N=C3/NC(=O)C(CC(=O)O)S3)o2)c([N+](=O)[O-])c1 (stereo not drawn)	5.9	n	n	n	6.8
Cc1noc(NS(=O)(=O)c2ccc(NC(=O)c3cnc4n(c3=O)CCS4)cc2)c1C	6.9	n	n	n	4.6
COc1ccc(/C=N/NC(=O)c2cccc(NC(=O)c3ccccc3Cl)c2)c(OC)c1	5.3	n	n	n	n
CCN(CC)c1nc2ccccc2n(Cc2cccc(OC)c2)c1=O	n	n	n	x	x
CCOc1cc(N2CCOCC2)c(OCC)cc1NC(=O)Cn1nc(C)c([N+](=O)[O-])c1C	n	n	x	x	x
COc1ccc(/C=C/C(=O)N2CCNC(=O)C2)c(OC)c1	4.8	n	n	n	n
NC(=O)c1ccc2nc(NC(=O)c3ccc(N)cc3)sc2c1	6.3	n	n	n	n
CCOC(=O)/C(C#N)=C/Nc1ccsc1C(C)=O	13.7	n	n	n	7.2
OCCN1CCN(CC(O)COCc2ccc3c(c2)OCO3)CC1 (stereo not drawn)	n	n	n	n	x

Screening results (PubChem BioAssay)
